# Test results taken from PubChem BioAssay (NCATS).
# Results filed as inconclusive are left out. Unmarked numbers belong to inactive results. Calls of active or inactive are those of the source. The call rests on the fitted dose curve; in most records, active means well fitted inhibition curve with a large enough effect; inconclusive means small, poorly fitted or top-dose-only effect; inactive means no such curve, though single readings can be large or run the other way.
# Target: Retinaldehyde dehydrogenase 3 (Homo sapiens) (UniProt P47895)
# Assay: qHTS for Inhibitors of the Aldehyde Dehydrogenase Family (ALDH1A3) Validation screen (AID 2061312); further: nearly all actives have a fitted effect of over 45% in size
# Details: ALDH1A3 enzyme inhibition qHTS validation, fluorescence; series mostly up to 84.7 µM; activity change, negative = inhibition: at the top concentration
# On the % scale 0 is the no-effect control and ±100 the full control effect.
SMILES,"activity change, negative = inhibition",Potency
CCCCCCCCCCCCCCCCCCOC[C@H](COP(=O)([O-])OCC[N+](C)(C)C)OC,22% [at 42.4 µM],–
CCCC(=O)NCCc1c2n(c3ccc(OC)cc13)CCCc1ccccc1-2,17.4% [at 42.4 µM],–
CC(=O)Nc1nnc(S(N)(=O)=O)s1,11.7% [at 42.4 µM],–
Nc1ccc2c3c(cccc13)C(=O)NC2=O,-5.75% [at 42.4 µM],–
COc1ccc2c(c1)CCC1C2CC[C@@]2(C)C1CC[C@@H]2NCCCCCCN1C(=O)C=CC1=O (some centres not stated),6.72% [at 42.4 µM],–
CC(C)COCC(CN(Cc1ccccc1)c1ccccc1)N1CCCC1 (configuration not stated),-15.7% [at 42.4 µM],–
COc1ccc(C2CNC(=O)C2)cc1OC1CCCC1 (configuration not stated),16.3% [at 42.4 µM],–
Cc1cc(C)c(/C=C2\C(=O)Nc3ccccc32)[nH]1,13.1% [at 42.4 µM],–
O=C1OC(=O)C2C3CCC(O3)C12 (configuration not stated),0% [at 42.4 µM],–
O=c1cc(-c2ccccc2F)[nH]c2cc3c(cc12)OCO3,-22.4% [at 42.4 µM],–
CC(C)[N+](C)(CCOC(=O)C1c2ccccc2Oc2ccccc21)C(C)C,-16.2% [at 42.4 µM],–
N=c1ccn2c(n1)O[C@H]1[C@H](O)[C@@H](CO)O[C@H]12,-9.27% [at 42.4 µM],–
CC(C)c1cccc(C(C)C)c1N1C(=O)c2ccc(O)cc2C1=O,4.76% [at 42.4 µM],–
C/C=C/CC(C)C(O)C1C(=O)NC(CC)C(=O)N(C)CC(=O)N(C)C(CC(C)C)C(=O)NC(C(C)C)C(=O)N(C)C(CC(C)C)C(=O)NC(C)C(=O)NC(C)C(=O)N(C)C(CC(C)C)C(=O)N(C)C(CC(C)C)C(=O)N(C)C(C(C)C)C(=O)N1C (configuration not stated),–,inactive
O=C1NC(=O)c2cc(Nc3ccccc3)c(Nc3ccccc3)cc21,16% [at 42.4 µM],–
CCN1/C(=C/C(C)=O)Sc2ccc(OC)cc21,16% [at 42.4 µM],–

SMILES,"activity change, negative = inhibition",Potency
CC#CCOC(=O)c1c(C)nc2sc3c(c2c1N)CCC(O)C3 (configuration not stated),15.6% [at 42.4 µM],–
COc1ccc(CCN(C)CCCC(C#N)(c2cc(OC)c(OC)c(OC)c2)C(C)C)cc1OC (configuration not stated),-16.7% [at 42.4 µM],–
NOCC(=O)O,9.52% [at 42.4 µM],–
OCC1NCC(O)C(O)C1O (configuration not stated),0.181% [at 42.4 µM],–
CC[N+](C)(C)c1cccc(O)c1,4.93% [at 42.4 µM],–
CO/N=C(\C(=O)N[C@@H]1C(=O)N2C(C(=O)O)=C(CSc3nc(=O)c(O)nn3C)CSC12)c1csc(N)n1 (some centres not stated),-7.02% [at 42.4 µM],–
Nc1nc2c(ncn2COCCO)c(=O)[nH]1,8.55% [at 42.4 µM],–
NS(=O)(=O)c1cc2c(cc1Cl)NCNS2(=O)=O,8.45% [at 42.4 µM],–
O=C(NCCN1CCOCC1)c1ccc(Cl)cc1,27.9% [at 42.4 µM],–
Cc1ccc(=O)n(-c2ccccc2)c1,7.9% [at 42.4 µM],–
COc1ccc([C@@H]2Sc3ccccc3N(CCN(C)C)C(=O)[C@@H]2OC(C)=O)cc1,-1.51% [at 42.4 µM],–
O=C(N[C@@H](Cc1ccccc1)C(=O)CCl)OCc1ccccc1,-15.3% [at 42.4 µM],–
NC1[C@H]2CN(c3nc4c(cc3F)c(=O)c(C(=O)O)cn4-c3ccc(F)cc3F)C[C@@H]12 (some centres not stated),40.6% [at 42.4 µM],–
CN1C2CC(OC(=O)[C@H](CO)c3ccccc3)CC1C1OC12 (some centres not stated),-2.02% [at 42.4 µM],–
CCN(c1nc(N)c(C(=O)N=C(N)N)nc1Cl)C(C)C,16% [at 42.4 µM],–
CSc1ccc2c(c1)N(CCC1CCCCN1C)c1ccccc1S2 (configuration not stated),-0.39% [at 42.4 µM],–
